Measured values published in PubChem BioAssay (NCI).
The panel holds about 83,000 compounds, 20% with a hit somewhere; the sample as a whole holds those more often.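 Activity criterion: percent growth below 10, measured after cells in 96-well plates were exposed to a single compound concentration for 48 hours.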 A number with no mark means an inactive call. Calls of active or inactive are those of the source.

Tests used:
Assay in all cases: NCI-60 one-dose screen, 48 h (100 = growth as untreated, 0 = no growth, -100 = all killed)
Details in all cases: 10 µM unless noted
BT-549 breast = system: BT-549 breast
MDA-MB-435 melanoma = system: MDA-MB-435 melanoma
SW-620 colon = system: SW-620 colon
MCF7 breast = system: MCF7 breast
HCT-116 colon = system: HCT-116 colon
KM12 colon = system: KM12 colon
HCC-2998 colon = system: HCC-2998 colon

| Compound | growth (BT-549 breast) | growth (MDA-MB-435 melanoma) | growth (SW-620 colon) | growth (MCF7 breast) | growth (HCT-116 colon) | growth (KM12 colon) | growth (HCC-2998 colon) |
| --- | --- | --- | --- | --- | --- | --- | --- |
| CCOC(=O)c1sc(NCC(=O)Nc2cccc([N+](=O)[O-])c2)c(C(=O)OCC)c1C | -19.3% (active) | -82% (active) | 2.53% (active) | -4.78% (active) | 0.39% (active) | -9.01% (active) | – |
| Cc1nc(-c2cc3ccccc3oc2=O)ccc1C(=O)/C=C/c1ccccn1 | 82.5% | 70.8% | 1.33% (active) | 8.39% (active) | -21% (active) | 6.06% (active) | 66.6% |
| CCOC(=O)c1c(Nc2ccccc2)nn2c(N)c(C#N)c(-c3ccc(F)cc3)nc12 | 98.7% | – | 86.5% | 67.6% | 87.4% | 87.3% | 110% |
| OC1CCN(CCCOc2c3ccc(Cl)cc3nc3c2oc2ccccc23)CC1 | – | -76.3% (active) | -19.8% (active) | -32.1% (active) | -34.9% (active) | -16.1% (active) | -68% (active) |
| COc1ccc(NC2=C(Cl)C(=O)C(C)=C(C)C2=O)cc1OC | 108% | – | 101% | 77.8% | 96.4% | 55.2% | – |
| COc1cccc(-c2nn(-c3ccccc3)cc2-c2ccnc(N3CCN(C(=O)c4ccccc4)CC3)c2)c1 | 91.4% | – | 72.1% | 85.5% | 73.3% | – | 113% |
| CC1=C(C)C(=O)C(Nc2cccc(C(F)(F)F)c2)=C(Cl)C1=O | 121% | – | 17.1% | 35.4% | 33.9% | 67.2% | – |
| C#Cc1nc(C2=C(C)C(O)CC2)cs1 (stereo unspecified) | 119% | – | 121% | 85.1% | 111% | 63.9% | 115% |
| Fc1ccc(-c2cc3nc(C(Cl)Cl)nc(-c4ccccc4)n3n2)cc1 | 46.5% | – | -50.2% (active) | 8.55% (active) | -54.7% (active) | -37.7% (active) | -47.1% (active) |
| CC(C)(C)Nc1nc2c(OCCc3ccccc3)cccn2c1-c1ccc(O)cc1 | 85.4% | – | 69% | 45.4% | 38.2% | 38.2% | 52.2% |
| N#Cc1nc(-c2ccccc2)oc1N1CC[C@@H](CO)C1 | 117% | – | 99% | 70.5% | 103% | 111% | 110% |
| Cc1ccc2ccc3ccc(C)nc3c2n1.Cc1ccc2ccc3ccc(C)nc3c2n1.Oc1c(Cl)cc(Cl)c2ccc(CN3CCCCC3)nc12.[Ru] | -95.8% (active) | – | -40% (active) | -75.1% (active) | -92% (active) | -73.9% (active) | -90.1% (active) |
| COc1cc(/C=C/C(=O)c2ccc(C(F)(F)F)cc2)ccc1Oc1nc(NCCO)nc(N2CCOCC2)n1 | 92.9% | – | -3.75% (active) | 17% | -18.5% (active) | 62.4% | 104% |
| CCOC(=O)c1c(Nc2ccccc2)nn2c(-c3ccco3)c(C#N)cnc12 | 83.1% | – | 94.7% | 83.2% | 92.5% | 98.6% | 112% |
| Cc1cc(=O)oc2cc(OCCCOc3ccc(/C=C/C(=O)Nc4ccc(Cl)cc4)cc3)ccc12 | 64.4% | – | 27.2% | 35.1% | 64.8% | – | 69.6% |
| Clc1ccc2oc3c(NCCCN4CCOCC4)c4ccccc4nc3c2c1 | 67.8% | – | 15% | 7.12% (active) | 14.8% | 26.5% | 28.9% |
| COc1cc(/C=C/C(=O)c2cc(OC)c(OC)c(OC)c2)ccc1OCc1ccccc1 | 32% | – | 13.2% | 8.1% (active) | 6.71% (active) | 11.3% | 44.6% |
| O=c1[nH]c2ccc(Cl)cc2cc1CSc1ccccc1Nc1nccc(-c2ccc(Cl)cc2)n1 | 113% | – | 91.9% | 70.3% | 90.4% | 92% | 119% |
| Cn1cc(-c2cc(N)n3nc(-c4cn(C)c5ccc(F)cc45)cc3n2)c2cc(F)ccc21 | 77.5% | – | -36.6% (active) | 10% | -92.8% (active) | 6.56% (active) | 1.23% (active) |
| CC(O)C(NC(=O)C1CCCN1C(=O)CNC(=O)C1CC(=O)NCC(=O)NC(Cc2c[nH]c3ccccc23)C(=O)NC(Cc2ccc(O)cc2)C(=O)NCC(=O)NC(CO)C(=O)NC(CCC(N)=O)C(=O)NC(Cc2c[nH]c3ccccc23)C(=O)N1)C(=O)NCC(=O)NC(CCC(N)=O)C(=O)NC(CCCNC(=N)N)C(=O)NC(CC(=O)O)C(=O)O (stereo unspecified) | 115% | – | 102% | 96.4% | 97.4% | 105% | 120% |
| CS(=O)(=O)Nc1ccc(-c2nn(-c3ccc(S(C)(=O)=O)cc3)cc2/C=C/C(=O)c2ccc(NC(=O)CO[N+](=O)[O-])cc2)cc1 | 98.7% | – | 113% | 94.5% | 103% | 106% | 101% |
| N#Cc1ccc(/C=N/NC(=O)c2[nH]c3ccc(Br)cc3c2-c2ccccc2)s1 | -11.4% (active) | – | 22.9% | 5.58% (active) | -18.9% (active) | 11% | 21.8% |
| COc1cc2cc(Oc3ccc(NC(=O)c4cccc(C(F)(F)F)c4)cc3)c(C)nc2cc1OCCN1CCCCC1 | 98.7% | – | -71.7% (active) | 12.7% | 0.649% (active) | – | -17.7% (active) |
| CCOC(=O)c1c(Nc2ccccc2)nn2c(N)c(C#N)c(-c3ccc(OC)cc3)nc12 | 52.6% | – | 94.7% | 70.3% | 77.8% | 83% | 92.5% |
| N#Cc1c(-c2ccc(Cl)cc2)nc(SCc2ccc([N+](=O)[O-])cc2)nc1N1CCNCC1 | 89.6% | – | -52.8% (active) | -43.9% (active) | -91.5% (active) | -47.2% (active) | -40.1% (active) |
